Reference: ChEMBL document CHEMBL1961873, “Compounds: GSK PKIS; Assays: Nanosyn kinase panel” (2012)

How the values were obtained:
[1] = target: T1, Mitogen-activated protein kinase 12 (Homo sapiens) (UniProt P53778); conditions: at 1 µM;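 also: values are averaged p38gamma kinase inhibition readings, compounds tested at 1 µM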
T1 sequence (whole entry): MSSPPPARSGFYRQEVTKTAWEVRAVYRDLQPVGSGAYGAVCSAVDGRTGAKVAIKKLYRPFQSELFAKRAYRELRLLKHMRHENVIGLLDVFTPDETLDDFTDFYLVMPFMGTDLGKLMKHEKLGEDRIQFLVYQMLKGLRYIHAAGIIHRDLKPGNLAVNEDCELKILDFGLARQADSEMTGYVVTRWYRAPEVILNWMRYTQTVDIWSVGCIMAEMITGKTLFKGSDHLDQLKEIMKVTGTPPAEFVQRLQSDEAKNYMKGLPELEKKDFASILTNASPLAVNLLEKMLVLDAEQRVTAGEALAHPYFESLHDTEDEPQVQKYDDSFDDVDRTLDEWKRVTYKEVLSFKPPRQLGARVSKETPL

[2] = target: SRSF protein kinase 1 (Homo sapiens) (UniProt Q96SB4); conditions: at 0.1 µM
Chain of SRSF protein kinase 1 (Homo sapiens) (Q96SB4 whole entry, canonical isoform): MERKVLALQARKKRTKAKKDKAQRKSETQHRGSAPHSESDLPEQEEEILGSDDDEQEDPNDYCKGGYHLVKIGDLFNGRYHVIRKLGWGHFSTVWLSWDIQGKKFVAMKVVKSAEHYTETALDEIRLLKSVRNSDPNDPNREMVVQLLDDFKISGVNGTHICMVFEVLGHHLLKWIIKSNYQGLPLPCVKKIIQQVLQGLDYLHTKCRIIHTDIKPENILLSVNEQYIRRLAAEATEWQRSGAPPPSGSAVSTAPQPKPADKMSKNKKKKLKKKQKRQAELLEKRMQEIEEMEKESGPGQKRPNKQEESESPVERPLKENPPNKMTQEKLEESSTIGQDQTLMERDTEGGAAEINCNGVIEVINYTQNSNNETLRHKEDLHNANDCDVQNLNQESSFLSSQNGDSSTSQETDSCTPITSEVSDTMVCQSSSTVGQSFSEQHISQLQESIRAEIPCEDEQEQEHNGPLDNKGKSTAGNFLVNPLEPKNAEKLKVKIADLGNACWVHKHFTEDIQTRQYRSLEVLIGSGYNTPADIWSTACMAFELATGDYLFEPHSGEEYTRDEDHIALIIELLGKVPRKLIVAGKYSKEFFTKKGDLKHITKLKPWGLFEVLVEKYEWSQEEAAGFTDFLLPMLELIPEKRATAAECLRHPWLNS

[3] = target: SRSF protein kinase 1 (Homo sapiens) (UniProt Q96SB4); conditions: at 1 µM
[4] = target: Phosphatidylinositol 4,5-bisphosphate 3-kinase catalytic subunit alpha isoform (Homo sapiens) (UniProt P42336); conditions: at 0.1 µM
Chain of Phosphatidylinositol 4,5-bisphosphate 3-kinase catalytic subunit alpha isoform (Homo sapiens) (P42336 whole entry, canonical isoform): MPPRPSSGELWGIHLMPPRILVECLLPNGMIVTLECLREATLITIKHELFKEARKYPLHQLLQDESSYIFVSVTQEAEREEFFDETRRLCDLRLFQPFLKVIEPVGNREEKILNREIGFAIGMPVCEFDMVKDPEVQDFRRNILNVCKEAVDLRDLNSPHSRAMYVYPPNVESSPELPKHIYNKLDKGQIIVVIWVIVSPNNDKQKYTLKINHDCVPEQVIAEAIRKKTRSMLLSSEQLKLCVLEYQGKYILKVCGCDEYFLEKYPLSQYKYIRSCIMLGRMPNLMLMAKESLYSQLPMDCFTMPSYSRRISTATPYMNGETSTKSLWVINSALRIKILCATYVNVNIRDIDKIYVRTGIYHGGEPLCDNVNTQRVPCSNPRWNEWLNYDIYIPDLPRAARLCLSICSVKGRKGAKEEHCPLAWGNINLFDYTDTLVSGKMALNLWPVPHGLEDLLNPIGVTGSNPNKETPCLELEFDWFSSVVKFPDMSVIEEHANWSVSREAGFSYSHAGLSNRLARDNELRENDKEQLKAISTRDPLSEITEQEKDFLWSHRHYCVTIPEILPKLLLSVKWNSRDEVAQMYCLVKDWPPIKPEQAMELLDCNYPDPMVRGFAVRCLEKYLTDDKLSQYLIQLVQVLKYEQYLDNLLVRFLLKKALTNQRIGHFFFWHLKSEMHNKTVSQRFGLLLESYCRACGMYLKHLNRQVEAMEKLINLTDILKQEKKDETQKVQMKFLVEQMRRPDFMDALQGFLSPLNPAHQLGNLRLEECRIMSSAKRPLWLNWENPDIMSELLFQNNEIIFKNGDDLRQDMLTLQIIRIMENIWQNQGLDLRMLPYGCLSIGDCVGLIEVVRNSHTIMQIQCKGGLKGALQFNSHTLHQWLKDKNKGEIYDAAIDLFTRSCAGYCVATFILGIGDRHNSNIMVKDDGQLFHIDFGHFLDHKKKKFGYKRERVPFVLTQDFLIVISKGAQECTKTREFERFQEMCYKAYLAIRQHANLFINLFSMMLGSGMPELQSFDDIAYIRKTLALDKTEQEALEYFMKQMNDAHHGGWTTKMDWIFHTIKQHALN

[5] = target: Phosphatidylinositol 4,5-bisphosphate 3-kinase catalytic subunit alpha isoform (Homo sapiens) (UniProt P42336); conditions: at 1 µM
[6] = target: T2, Phosphatidylinositol 4,5-bisphosphate 3-kinase catalytic subunit delta isoform (Homo sapiens) (UniProt O00329); conditions: at 0.1 µM
T2 sequence (whole entry): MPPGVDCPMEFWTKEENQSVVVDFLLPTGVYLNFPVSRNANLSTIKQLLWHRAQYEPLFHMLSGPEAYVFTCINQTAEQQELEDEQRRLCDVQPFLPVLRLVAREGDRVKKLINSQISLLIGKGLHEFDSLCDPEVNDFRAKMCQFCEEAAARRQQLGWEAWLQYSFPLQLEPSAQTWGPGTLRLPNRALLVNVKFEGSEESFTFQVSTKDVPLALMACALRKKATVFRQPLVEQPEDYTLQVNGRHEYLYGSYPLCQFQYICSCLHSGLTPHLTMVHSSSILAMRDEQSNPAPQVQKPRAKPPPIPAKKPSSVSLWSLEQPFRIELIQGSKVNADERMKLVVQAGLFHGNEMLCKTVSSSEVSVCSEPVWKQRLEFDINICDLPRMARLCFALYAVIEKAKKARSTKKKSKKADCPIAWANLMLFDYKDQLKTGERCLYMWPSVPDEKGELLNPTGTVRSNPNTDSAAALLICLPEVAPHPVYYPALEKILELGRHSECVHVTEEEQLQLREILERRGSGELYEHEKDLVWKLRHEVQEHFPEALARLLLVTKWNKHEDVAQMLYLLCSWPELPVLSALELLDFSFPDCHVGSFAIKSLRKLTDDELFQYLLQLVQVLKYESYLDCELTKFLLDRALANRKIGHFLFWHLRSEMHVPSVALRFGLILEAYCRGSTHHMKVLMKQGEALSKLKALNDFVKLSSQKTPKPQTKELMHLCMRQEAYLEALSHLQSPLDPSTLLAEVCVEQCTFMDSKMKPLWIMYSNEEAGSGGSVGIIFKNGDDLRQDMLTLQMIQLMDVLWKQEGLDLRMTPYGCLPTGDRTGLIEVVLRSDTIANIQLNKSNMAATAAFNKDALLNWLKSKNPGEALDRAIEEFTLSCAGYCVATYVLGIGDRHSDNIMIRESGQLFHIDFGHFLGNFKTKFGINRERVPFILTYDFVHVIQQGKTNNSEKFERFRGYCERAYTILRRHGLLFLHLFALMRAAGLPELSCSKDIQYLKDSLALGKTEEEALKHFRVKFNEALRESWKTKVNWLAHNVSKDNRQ

[7] = target: T2, Phosphatidylinositol 4,5-bisphosphate 3-kinase catalytic subunit delta isoform (Homo sapiens); conditions: at 1 µM
[8] = target: Phosphatidylinositol 4-kinase beta (Homo sapiens) (UniProt Q9UBF8); conditions: at 0.1 µM
Chain of Phosphatidylinositol 4-kinase beta (Homo sapiens) (Q9UBF8 2-816 limits assumed): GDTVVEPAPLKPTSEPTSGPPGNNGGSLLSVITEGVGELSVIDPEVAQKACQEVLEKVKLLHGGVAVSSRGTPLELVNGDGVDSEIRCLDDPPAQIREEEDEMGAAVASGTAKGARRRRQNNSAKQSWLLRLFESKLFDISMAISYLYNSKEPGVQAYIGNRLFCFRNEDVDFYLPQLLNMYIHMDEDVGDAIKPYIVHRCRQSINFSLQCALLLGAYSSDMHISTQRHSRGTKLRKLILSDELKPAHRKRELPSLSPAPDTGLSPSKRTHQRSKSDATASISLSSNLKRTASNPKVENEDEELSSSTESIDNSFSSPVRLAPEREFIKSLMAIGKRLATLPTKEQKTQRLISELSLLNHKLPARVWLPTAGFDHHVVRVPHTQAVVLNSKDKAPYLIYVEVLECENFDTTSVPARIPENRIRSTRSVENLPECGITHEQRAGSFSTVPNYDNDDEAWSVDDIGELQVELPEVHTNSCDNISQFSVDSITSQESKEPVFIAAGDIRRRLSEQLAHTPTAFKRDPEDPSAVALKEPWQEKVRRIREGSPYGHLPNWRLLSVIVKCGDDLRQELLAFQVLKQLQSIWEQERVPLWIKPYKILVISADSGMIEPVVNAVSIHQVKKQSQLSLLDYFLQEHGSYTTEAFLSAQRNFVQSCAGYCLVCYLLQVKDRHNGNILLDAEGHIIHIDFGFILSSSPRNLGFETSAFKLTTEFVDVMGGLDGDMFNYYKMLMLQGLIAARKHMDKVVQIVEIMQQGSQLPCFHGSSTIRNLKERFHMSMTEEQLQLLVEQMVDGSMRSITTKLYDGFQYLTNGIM

[9] = target: Phosphatidylinositol 4-kinase beta (Homo sapiens) (UniProt Q9UBF8); conditions: at 1 µM
[10] = target: Sphingosine kinase 1 (Homo sapiens) (UniProt Q9NYA1); conditions: at 0.1 µM
Chain of Sphingosine kinase 1 (Homo sapiens) (Q9NYA1 whole entry): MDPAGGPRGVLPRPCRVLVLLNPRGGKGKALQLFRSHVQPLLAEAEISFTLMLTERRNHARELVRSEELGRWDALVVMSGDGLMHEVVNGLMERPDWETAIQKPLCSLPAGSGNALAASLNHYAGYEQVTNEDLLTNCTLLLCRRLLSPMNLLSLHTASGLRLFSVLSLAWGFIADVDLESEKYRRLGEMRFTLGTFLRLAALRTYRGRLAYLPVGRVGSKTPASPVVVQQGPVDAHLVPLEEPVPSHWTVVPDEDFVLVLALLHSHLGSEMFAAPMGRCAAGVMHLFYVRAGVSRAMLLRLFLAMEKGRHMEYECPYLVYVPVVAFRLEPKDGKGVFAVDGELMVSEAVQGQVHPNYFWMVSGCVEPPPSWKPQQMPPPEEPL

[11] = target: Sphingosine kinase 1 (Homo sapiens) (UniProt Q9NYA1); conditions: at 1 µM
[12] = target: T3, Sphingosine kinase 2 (Homo sapiens) (UniProt Q9NRA0); conditions: at 0.1 µM
T3 sequence (whole entry): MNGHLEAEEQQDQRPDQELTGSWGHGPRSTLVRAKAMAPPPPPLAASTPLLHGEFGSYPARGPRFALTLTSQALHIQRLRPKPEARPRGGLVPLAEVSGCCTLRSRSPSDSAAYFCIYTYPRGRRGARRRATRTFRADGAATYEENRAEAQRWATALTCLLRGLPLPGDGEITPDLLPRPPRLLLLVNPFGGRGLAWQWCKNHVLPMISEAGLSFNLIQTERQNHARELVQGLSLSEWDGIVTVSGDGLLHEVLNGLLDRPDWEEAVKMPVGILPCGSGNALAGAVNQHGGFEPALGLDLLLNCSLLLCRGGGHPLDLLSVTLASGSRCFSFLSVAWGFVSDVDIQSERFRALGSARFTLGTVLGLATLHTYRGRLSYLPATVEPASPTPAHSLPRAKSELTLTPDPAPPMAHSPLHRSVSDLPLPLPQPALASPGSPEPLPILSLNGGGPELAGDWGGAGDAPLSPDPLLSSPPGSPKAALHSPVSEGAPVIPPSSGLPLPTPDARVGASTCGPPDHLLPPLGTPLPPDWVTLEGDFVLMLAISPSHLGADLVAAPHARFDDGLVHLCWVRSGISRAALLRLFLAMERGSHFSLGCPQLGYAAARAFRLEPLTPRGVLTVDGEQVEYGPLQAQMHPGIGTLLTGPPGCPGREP

[13] = target: T3, Sphingosine kinase 2 (Homo sapiens); conditions: at 1 µM
[14] = target: Casein kinase II subunit alpha (Homo sapiens) (UniProt P68400); conditions: at 0.1 µM
Chain of Casein kinase II subunit alpha (Homo sapiens) (P68400 whole entry, looked up): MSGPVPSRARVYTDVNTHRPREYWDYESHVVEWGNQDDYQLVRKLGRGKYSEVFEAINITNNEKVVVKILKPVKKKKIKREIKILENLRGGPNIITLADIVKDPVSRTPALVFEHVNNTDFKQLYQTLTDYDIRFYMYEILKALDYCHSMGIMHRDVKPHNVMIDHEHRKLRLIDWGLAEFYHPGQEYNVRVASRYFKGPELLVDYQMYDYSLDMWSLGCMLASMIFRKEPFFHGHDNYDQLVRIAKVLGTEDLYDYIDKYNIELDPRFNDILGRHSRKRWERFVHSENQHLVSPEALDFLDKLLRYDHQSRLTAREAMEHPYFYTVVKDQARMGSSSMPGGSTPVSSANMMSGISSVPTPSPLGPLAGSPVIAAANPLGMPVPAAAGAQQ

[15] = target: Casein kinase II subunit alpha (Homo sapiens) (UniProt P68400); conditions: at 1 µM
[16] = target: T4, Inhibitor of nuclear factor kappa-B kinase subunit alpha (Homo sapiens) (UniProt O15111); conditions: at 0.1 µM
T4 sequence (whole entry): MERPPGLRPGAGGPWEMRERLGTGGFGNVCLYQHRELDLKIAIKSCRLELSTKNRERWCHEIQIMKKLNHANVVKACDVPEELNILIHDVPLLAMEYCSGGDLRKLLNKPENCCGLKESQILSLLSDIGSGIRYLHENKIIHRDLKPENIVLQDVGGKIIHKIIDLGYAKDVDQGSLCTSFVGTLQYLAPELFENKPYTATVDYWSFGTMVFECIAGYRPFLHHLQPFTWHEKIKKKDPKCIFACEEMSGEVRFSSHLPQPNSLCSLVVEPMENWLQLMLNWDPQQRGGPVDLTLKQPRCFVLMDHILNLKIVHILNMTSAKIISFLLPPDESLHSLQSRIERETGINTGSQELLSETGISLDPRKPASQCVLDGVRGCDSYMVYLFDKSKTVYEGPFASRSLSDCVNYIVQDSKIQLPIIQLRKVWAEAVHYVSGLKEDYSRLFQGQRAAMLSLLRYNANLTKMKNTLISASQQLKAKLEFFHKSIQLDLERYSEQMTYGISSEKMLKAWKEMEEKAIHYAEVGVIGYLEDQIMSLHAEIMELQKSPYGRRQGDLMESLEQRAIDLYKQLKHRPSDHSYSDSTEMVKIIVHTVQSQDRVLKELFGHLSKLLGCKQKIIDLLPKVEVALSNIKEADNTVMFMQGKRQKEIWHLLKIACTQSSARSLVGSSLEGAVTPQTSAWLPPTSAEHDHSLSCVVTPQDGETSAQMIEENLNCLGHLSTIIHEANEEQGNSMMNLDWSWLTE

[17] = target: T4, Inhibitor of nuclear factor kappa-B kinase subunit alpha (Homo sapiens); conditions: at 1 µM
[18] = target: T5, Inhibitor of nuclear factor kappa-B kinase subunit beta (Homo sapiens) (UniProt O14920); conditions: at 0.1 µM
T5 sequence (whole entry): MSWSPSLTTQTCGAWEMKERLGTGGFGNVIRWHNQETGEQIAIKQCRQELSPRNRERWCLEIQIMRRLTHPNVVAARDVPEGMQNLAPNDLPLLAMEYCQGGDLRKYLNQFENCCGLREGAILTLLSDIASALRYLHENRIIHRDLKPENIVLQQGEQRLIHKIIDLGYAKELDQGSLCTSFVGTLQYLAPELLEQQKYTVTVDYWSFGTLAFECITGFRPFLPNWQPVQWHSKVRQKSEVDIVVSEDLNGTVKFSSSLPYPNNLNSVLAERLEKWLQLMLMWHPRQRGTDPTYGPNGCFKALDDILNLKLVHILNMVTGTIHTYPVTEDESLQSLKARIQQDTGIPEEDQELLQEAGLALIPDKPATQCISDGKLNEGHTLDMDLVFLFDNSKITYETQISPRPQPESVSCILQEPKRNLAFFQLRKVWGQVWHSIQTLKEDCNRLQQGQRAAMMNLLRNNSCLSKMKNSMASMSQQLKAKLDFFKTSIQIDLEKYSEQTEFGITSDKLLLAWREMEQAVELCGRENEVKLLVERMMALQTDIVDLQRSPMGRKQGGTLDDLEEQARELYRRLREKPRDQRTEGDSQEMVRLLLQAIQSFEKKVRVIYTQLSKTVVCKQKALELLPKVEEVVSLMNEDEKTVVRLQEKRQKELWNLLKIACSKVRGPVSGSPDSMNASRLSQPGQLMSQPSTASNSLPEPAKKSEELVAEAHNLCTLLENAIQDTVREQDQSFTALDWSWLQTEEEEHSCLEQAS

[19] = target: T5, Inhibitor of nuclear factor kappa-B kinase subunit beta (Homo sapiens); conditions: at 1 µM
[20] = target: T6, Inhibitor of nuclear factor kappa-B kinase subunit epsilon (Homo sapiens) (UniProt Q14164); conditions: at 0.1 µM;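 also: mean inhibition of IKKε reported, from the GSK PKIS dataset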
T6 sequence (whole entry): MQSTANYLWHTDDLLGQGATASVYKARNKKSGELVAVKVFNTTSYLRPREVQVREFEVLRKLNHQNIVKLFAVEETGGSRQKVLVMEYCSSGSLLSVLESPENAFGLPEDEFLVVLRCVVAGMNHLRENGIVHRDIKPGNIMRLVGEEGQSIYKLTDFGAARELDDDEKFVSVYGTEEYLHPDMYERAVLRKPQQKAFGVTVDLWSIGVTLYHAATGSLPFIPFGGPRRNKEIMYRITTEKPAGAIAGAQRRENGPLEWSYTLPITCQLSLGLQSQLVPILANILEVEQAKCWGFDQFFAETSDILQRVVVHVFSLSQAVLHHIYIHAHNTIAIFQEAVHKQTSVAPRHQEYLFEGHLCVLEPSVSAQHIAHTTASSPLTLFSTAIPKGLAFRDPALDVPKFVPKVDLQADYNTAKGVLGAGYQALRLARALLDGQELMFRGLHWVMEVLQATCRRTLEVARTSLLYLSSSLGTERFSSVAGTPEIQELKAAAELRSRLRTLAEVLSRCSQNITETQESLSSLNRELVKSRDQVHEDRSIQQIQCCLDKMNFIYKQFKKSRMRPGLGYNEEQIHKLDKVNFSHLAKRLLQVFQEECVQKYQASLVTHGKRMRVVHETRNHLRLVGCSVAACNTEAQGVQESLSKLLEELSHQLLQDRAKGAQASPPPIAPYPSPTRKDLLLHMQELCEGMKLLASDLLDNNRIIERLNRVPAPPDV

| Structure (SMILES) | inhibition [1] [%] | inhibition [2] [%] | inhibition [3] [%] | inhibition [4] [%] | inhibition [5] [%] | inhibition [6] [%] | inhibition [7] [%] | inhibition [8] [%] | inhibition [9] [%] | inhibition [10] [%] | inhibition [11] [%] | inhibition [12] [%] | inhibition [13] [%] | inhibition [14] [%] | inhibition [15] [%] | inhibition [16] [%] | inhibition [17] [%] | inhibition [18] [%] | inhibition [19] [%] | inhibition [20] [%] |
| --- | --- | --- | --- | --- | --- | --- | --- | --- | --- | --- | --- | --- | --- | --- | --- | --- | --- | --- | --- | --- |
| COc1cccc(-c2c[nH]c3c(N/N=C/c4ccncc4)ncnc23)c1 | 14.7 | 0.71 | -1.68 | 1.14 | 4.14 | 0.94 | 3.3 | -3.02 | 0.08 | -4.21 | 0.2 | 1.73 | -1 | 8.8 | 43.7 | 9.76 | 9.01 | 2.82 | 1.73 | 2.96 |
| Cc1ccc(O)cc1Nc1ccnc2cc(-c3ccccn3)ccc12 | 3 | -1.63 | -2.47 | 2.72 | 7.92 | 2.39 | 15.8 | -2.37 | -0.81 | 0 | 0.38 | 0.62 | -0.19 | 1.53 | -1.39 | 1.97 | -1.79 | 6.75 | 1.3 | 5.73 |
| COc1cc(/C=N/Nc2ncnc3[nH]ncc23)ccc1O | 2.2 | -1.89 | 2.08 | 10.2 | 44.2 | 3.6 | 20.3 | 6.86 | 30.9 | -1.46 | -2.47 | 0.06 | 0.42 | 8.38 | 34.8 | 14.9 | 62 | 5.05 | 13.6 | 0.87 |
| c1ccc(-c2nc3n(c2-c2ccc4c(c2)OCO4)CCC3)nc1 | 1.88 | -0.51 | -1.84 | 5.05 | 7.23 | 6.67 | 8.16 | -3.19 | -2.19 | -1.79 | 0.44 | -0.36 | 0 | 0.8 | 1.12 | 0.69 | -5.83 | 3.06 | -0.72 | 1.33 |
| Cc1ccc2c(-c3ccnc(Nc4ccccc4)n3)c(-c3ccc(F)cc3)nn2n1 | 2.32 | -1.57 | -2.42 | 2.88 | 0.97 | 2.44 | 4.54 | 2.52 | 1.56 | 0 | 1.05 | -1.64 | 0 | 1.08 | -2.67 | 5 | 0.7 | 4.32 | 1.74 | 1.25 |
| CNC(=O)c1cccc(C#Cc2cncnc2Nc2ccc(OCc3cccc(F)c3)c(Cl)c2)c1 | -0.21 | -1.88 | 0.32 | 0.38 | -2.56 | 0.74 | -1.1 | 1.78 | 1.45 | 0.36 | 2.62 | 0.55 | -7.19 | 2.99 | 10.1 | -3.42 | -9.45 | 0.53 | -0.35 | 4.53 |
